Hits are enriched below; roughly 12% of the tested compounds scored in any of these assays.
JMJD2A Tudor: blocks the human JMJD2A Tudor domain; AlphaScreen JMJD2A-Tudor / H3K4me3 peptide binding; Potency, µM (doses to about 114 µM), for inactives: at the highest dose activity change, negative = inhibition, hits mostly inhibitors; actives 4.4% (n = 390,000); further: on the % scale 0 is the no-effect control and ±100 the full control effect; nearly all actives have a fitted effect of over 50% in size
BAZ2B block: blocks human BAZ2B; Q9UIF8; AlphaScreen BAZ2B-H3K14Ac peptide displacement; Potency, µM (series often up to 114 µM), for the others: at the top dose activity change, negative = inhibition, actives largely listed as inhibitors; actives 4.4% (n = 360,000); further: on the % scale 0 is the no-effect control and ±100 the full control effect; nearly all actives have a fitted effect of over 60% in size
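BAZ2B 50 nM plus b-H3(5-23)K14Ac 50 nM, PBS pH 7.4/0.01% Tween-20, 30 min RT; compound added (max 110 uM), 30 min RT; streptavidin donor/Ni-chelate acceptor beads 10 ug/mL final, 20 min dark; AlphaScreen read.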
HP1b chromo inh: HP1-beta chromodomain-methylated histone interaction inhibition; P83916; AID 540317; Potency, µM (doses to about 114 µM), for the others: at the highest dose activity change, negative = inhibition, most hits filed as inhibitors; actives 0.56% (n = 390,000); AlphaScreen HP1-beta / biotin-H3K9me3 peptide binding; further: nearly all actives have a fitted effect of over 70% in size
Target sequence (P83916 whole entry, looked up): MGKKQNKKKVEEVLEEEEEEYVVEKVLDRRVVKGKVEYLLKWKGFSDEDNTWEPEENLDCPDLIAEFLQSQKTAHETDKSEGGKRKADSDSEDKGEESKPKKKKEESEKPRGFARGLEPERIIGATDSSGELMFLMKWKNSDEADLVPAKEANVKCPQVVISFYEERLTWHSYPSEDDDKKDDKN
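Compound inhibition of the preformed complex between 50 nM HP1-beta and 50 nM biotinylated H3K9me3 peptide was read by AlphaScreen. Buffer was PBS pH 7.4 with 0.01% Tween-20. Incubations ran 30 min at room temperature, with 10 ug/mL donor/acceptor beads.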
Sfp PPTase inh: blocks B. subtilis Sfp PPTase activity; Q9F4F7; Biochemical Sfp PPTase activity, qHTS; Potency, µM, inactives show largest response in the series, negative = inhibition, hits mostly inhibitors; actives 3.5% (n = 310,000); AID 1490;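 further: the enzyme is Sfp with the accession as filed and its product quenches rhodamine fluorescence; 0% = enzyme reaction without inhibitor and -100% = no enzyme wells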
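Fluorescence-quenching assay with 15 nM Sfp, 5 uM rhodamine-CoA and 12.5 uM BHQ-2-labelled ybbR peptide in pH 7.6 Hepes/MgCl2 buffer. Enzyme was pre-incubated with compound for 15 min at room temperature. Rate was taken from the 30-min fluorescence change (525/598 nm).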
G9a block: inhibitors of human histone lysine methyltransferase G9a. Q96KQ7. G9a H3K9 monomethylation, AlphaScreen, 2 h. Potency, µM (series often up to 102 µM), without a hit: top-dose activity, negative = inhibition, hits mostly inhibitors. actives 8.8% (n = 350,000); further: on the % scale 0 is the no-effect control and ±100 the full control effect; nearly all actives have a fitted effect of over 75% in size
Target sequence (Q96KQ7 913-1193 limits assumed): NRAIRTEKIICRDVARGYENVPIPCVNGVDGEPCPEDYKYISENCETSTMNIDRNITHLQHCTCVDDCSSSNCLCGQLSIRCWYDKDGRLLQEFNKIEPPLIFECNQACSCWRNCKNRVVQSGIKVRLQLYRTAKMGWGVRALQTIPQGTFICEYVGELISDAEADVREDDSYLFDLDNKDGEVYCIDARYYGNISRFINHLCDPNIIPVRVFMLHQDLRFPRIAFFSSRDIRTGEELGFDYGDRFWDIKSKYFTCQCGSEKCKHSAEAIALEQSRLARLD
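Readings reflect AlphaScreen signal from monomethyl-H3K9 antibody detection. HMT at 20 nM; substrate b-H3K9 500 nM; cofactor SAM 20 uM; 2 h RT reaction; compounds tested as titrations in qHTS with 15 min preincubation.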
* marks the source's active call; other numbers are inactive results; ? = inconclusive; . = no result shown; ! = repeats disagree; [ ] = another dose, or the depositor's remark. The call rests on the fitted dose curve; in most records, active means well fitted curve in the direction sought with a large enough effect; inconclusive means small, poorly fitted or top-dose-only effect, or another doubt; inactive means no such curve, though single readings can be large; an effect the other way counts as inactive or inconclusive. Potency means the concentration at half of the fitted maximal effect.

SMILES	JMJD2A Tudor	BAZ2B block	HP1b chromo inh	Sfp PPTase inh	G9a block
CC(=O)N(Cc1cc(=O)[nH]c2ccccc12)c1cccc(C)c1	31.6µM*	-6.3%	-24.9%	44.7µM*	?
O=C(NCc1ccccn1)C1CCN(S(=O)(=O)N2CCCCC2)CC1	-3.6%	-1.9%	16.4%	14.1%	26.6%[0.501 µM]
COc1ccc(/C=C2/C(=O)N(c3c(F)c(F)c(F)c(F)c3F)N=C2C)cc1	-21.4%	-4.1%	-11.4%	-26.8%	26.8%[0.501 µM]
C=CCn1c(-c2cccn(Cc3ccccc3)c2=O)n[nH]c1=S	28.2µM*	-6.4%	46.4%	-6.4%	39.8µM*
CC(C)OC(=O)C(C(=O)C(F)(F)F)c1cc(NS(=O)(=O)c2ccc3c4c(cccc24)C(=O)N3)ccc1O (centres undefined)	-34.6%	-27.2%	-3.5%	.	?
CN(C)c1nc(N2CCOCC2)nc(N(c2ccccc2)c2ccccc2)n1	-2.9%	-4.1%	32.8%	-5.8%	?
CCC(C)NC(=O)c1sc2nc(C)c(C(=O)Nc3ccc(C)cc3C)c(-c3ccc(NC(C)=O)cc3)c2c1N (centres undefined)	-8.2%	5.1%	32.3%	.	2.2%[59 µM]
CN(C)CCCN1C(=O)C(O)=C(C(=O)c2cccs2)C1c1cccc([N+](=O)[O-])c1 (centres undefined)	.	-38.6%	.	18.1%	15.9%[59 µM]
Nc1nc(Sc2ccc(C(F)(F)F)cn2)n[nH]1	-11.1%	0.6%	25.0%	1.4%	?
C/C(=N/N1CCN(Cc2ccccc2)CC1)c1ccc(Br)cc1	-27.9%	-37.7%	6.5%	30.6%	-7.9%
COc1ccc(C2=CC(c3c(C)nn(-c4ccccc4)c3Cl)n3nnnc3N2)cc1OC (centres undefined)	?	-25.0%	4.5%	-1.7%	44.7µM*
CCn1c(C)nc2cc(C(=O)N/N=C/c3cccc(OC)c3O)ccc21	?	-16.3%	-5.6%	21.8%	79.4µM*
COc1ccc(CNC(=O)/C=C/C(=O)O)cc1OC	-7.8%[57.1 µM]	33.2%	70.5%	-4.5%	17.4%[59 µM]
CN1CCC(N(C)C(=S)NC(=O)C23CC4CC(CC(C4)C2)C3)CC1	-4.4%	10.1%	-10.7%	-10.9%	39.8µM*
Cc1ccccc1NCc1nc2ccccc2n1C	-20.7%	-26.7%	38.1%	12.4%	7.6%
O=C(CCNc1ccc(Cc2ccncc2)cc1)c1ccc([N+](=O)[O-])cc1	22.4µM*	?	?	-14.1%	-115.9%[59 µM]
CC1=NN(c2ccccc2)C(=O)/C1=C/c1cn(C)c2ccccc12	6.31µM*	5.01µM*	11.2µM*	-10.7%	-47.7%
COC(=O)Nc1ccc(=O)n(Cc2c(Cl)cccc2Cl)c1	-11.9%	-23.7%	9.9%	-10.3%	70.8µM*
COc1ccc(C2=NN(c3nc(-c4ccccc4)c(CC(=O)O)s3)C(c3ccco3)C2)cc1 (centres undefined)	79.4µM*	50.1µM*	-13.6%	14.1µM*	14.1µM*
Cc1nc2c(cnn2-c2ccccc2Cl)c(=O)n1-c1ccc(N2CCC(C)CC2)cc1	?	?	-1.0%	5.8%	50.1µM*
CC(=O)Nc1ccc(S(=O)(=O)Nc2cccc(-c3cn4c(n3)SCC4)c2)cc1	-29.6%	.	23.4%	0.9%	?
CC1C(=O)C(=O)C=CN1C (centres undefined)	.	.	.	44.7µM*	?
COC(=O)c1ccc(NC(=S)Nc2ccc(O)cc2)cc1	-7.6%	-5.0%	24.3%	?	50.1µM*
Cc1ccc(N2CCN(C(=O)c3ccccc3)CC2)c(C)c1	?	-3.1%	33.2%	12.0%	4.5%[59 µM]
CCCCOC(=O)/C=C\C(=O)NC(N)=O	1.1%	-4.1%	11.2%	-4.2%	44.7µM*
SMILES	JMJD2A Tudor	BAZ2B block	HP1b chromo inh	Sfp PPTase inh	G9a block
CCOC(=O)c1sc(-c2ccc(C)cc2)c(C#N)c1C	2.7%	12.1%	-10.2%	?	39.8µM*
CN1C/C(=C\c2ccc(N3CCOCC3)cc2)C(=O)/C(=C/c2ccc(N3CCOCC3)cc2)C1	?	50.1µM*	?	-18.6%	?
CCOc1ccccc1CN1CCN(Cc2[nH]c3ccccc3c2C)CC1CCO (centres undefined)	?	-30.9%	-11.2%	3.1%	70.8µM*
CCOC(=O)c1scc(-c2ccc(C)cc2)c1S(=O)(=O)Nc1cc(OC)ccc1OC	?	?	-21.7%	.	?
CC(/C=C1\SC(=S)N(NC(=O)c2ccc(O)cc2)C1=O)=C\c1ccccc1	?	31.6µM*	?	50.1µM*	?
COc1cc(C(=O)Nc2nnc(CC(=O)N3CCOCC3)s2)cc(OC)c1OC	-12.2%	-4.6%	20.2%	8.0%	7.9%[12.7 µM]
CN(C)c1ccc(-n2cccc2)cc1	20µM*	22.4µM*	22.4µM*	-2.6%	39.8µM*
CCn1c(-c2c(Cl)c(C)nn2C)n[nH]c1=S	20µM*	-5.1%	-2.3%	-13.1%	11.2µM*
Cn1cccc1C(=O)OCC(=O)c1cc2ccccc2o1	?	-21.9%	-7.7%	-8.7%	44.7µM*
CCN(C/C=C/c1ccccc1OC)Cc1ccccc1	20µM*	?	?	-13.1%	.
Cc1ccc(C(=O)CSC2=C(C#N)C(c3ccco3)C3=C(CC(C)(C)CC3=O)N2)cc1 (centres undefined)	?	?	1.6%	-27.7%	39.8µM*
CC(C)Oc1cc(NC(=O)CS(=O)(=O)CC(=O)N(C)C)c(Cl)cc1Cl	-3.5%	-3.5%	16.3%	19.2%	4.4%
COc1ccc(NC(=O)c2cc3n(n2)C(C(F)(F)F)CC(c2ccc4c(c2)OCO4)N3)cc1OC (centres undefined)	?	?	-8.7%	8.4%	28.2µM*
CCCn1nc(C(=O)NNC(=O)C2CSC3(C)CCC(=O)N23)c2ccccc2c1=O (centres undefined)	-1.0%	-7.0%	34.0%	.	-1.8%
S=c1[nH]nc(-c2ccc3ccccc3n2)o1	-32.8%	6.1%	68.7%	1.5%	8.91µM*
CC(C)Cc1nc(SCC(=O)N2CCCCC2)c2c(=O)n(C)c(=O)n(C)c2n1	-20.2%	12.3%	29.5%	-4.9%	-14.8%
Cc1ccc(C)c(CN2CCC(n3nccc3NC(=O)C3CCCC3)CC2)c1	-22.6%	0.8%	14.8%	10.9%	98.5%
Cc1ccc(C(=O)NNC(=S)NC(=O)c2ccccc2)cc1	-26.6%	.	5.1%	.	.
O=[N+]([O-])c1ccc(/C=N/NC(=S)Nc2ccccc2C(F)(F)F)o1	-34.8%	?	?	-26.6%	20µM*
CCc1cccc(C)c1NC(=O)C1C2CCC(O2)C1C(=O)O (centres undefined)	-0.6%	-0.1%	23.3%	18.6%	22.9%[59 µM]
Cn1ncc2c(N3CCN(c4ccc(F)cc4)CC3)ncnc21	-26.3%	79.4µM*	-6.3%	.	3.8%[59 µM]
O=C(CSc1nnc(NC(=O)c2cccc(Br)c2)s1)NCC1CCCO1 (centres undefined)	-6.9%	14.9%	20.1%	12.4%	-36.8%
O=C(Nc1ncnc2sc3c(c12)CCCCC3)c1ccco1	-19.5%	13.8%	-10.0%	-2.7%	5.1%[12.7 µM]
O=C(Nc1nc(-c2cccs2)cs1)c1ccco1	-16.9%	-28.0%	16.0%	-6.7%	?
O=C(NCCN1CCOCC1)C(=O)NCC1CCCO1 (centres undefined)	-4.1%	36.3%	34.0%	2.0%	55.4%[59 µM]

Screening results: PubChem, National Center for Advancing Translational Sciences (NCATS)
